Laboratory results published in PubChem BioAssay AID1259400 (National Center for Advancing Translational Sciences (NCATS), 2018).
About 2,100 (0.6%) of roughly 350,000 compounds were called active. About 1% were inconclusive and are not listed.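 How the source made its calls: active means activity change of -60% or lower, but not beyond a set lower limit; inconclusive means change between -60% and -40%, or beyond the set limit; inactive means change above -40%.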 What follows is part of a selection rich in actives, with near analogues and random picks from the rest.

biological target: Relaxin receptor 1 (Homo sapiens) (UniProt Q9HBX9); assay: qHTS Assay for Antagonists of the Relaxin Receptor RXFP1; settings: HEK293-RXFP1, relaxin-stimulated cAMP HTRF, 30 min; at 57.5 µM; hits give low values
From the text: The relaxin hormone is involved in the variety of biological functions in normal tissues and diseases. The role of relaxin is well-established in female reproduction and parturition, mammary gland and endometrial development, maintenance of myometrial quiescence during pregnancy. Relaxin signaling through its G protein-coupled receptor (GPCR) RXFP1 results in ECM remodeling through regulation of collagen deposition, cell invasiveness, proliferation and overall tissue homeostasis. […] Recombinant human relaxin (rhRlx) is currently being tested in clinical trials as a protective agent in congestive heart failure, in treating severe preeclampsia, and as an anti-fibrotic agent in various organs. […] Upon relaxin binding RXFP1 activation leads to the activation of adenylate cyclase (AC) via G?s. cAMP will activate PKA, which phosphorylates many signaling proteins. Thus, detection of cAMP increase is an easy and reliable indication of relaxin receptor activation. To screen for antagonists of the relaxin receptor, a HEK293T cell line stably transfected with RXFP1 was used. RXFP1 activation by relaxin in presence of various concentrations of tested compounds was assayed by changes in cAMP levels as detected with a time-resolved fluorescence energy transfer (TR-FRET) cAMP detection kit.
For the primary screening, we used HTRF(R) (Homogenous Time-Resolved Fluorescence) cAMP HiRange assay (Cisbio Bioassays, 62AM6PEJ). Presence of cAMP in the cell lysate disrupts binding between the Cryptate-labeled anti-cAMP and d2-labeled cAMP pair, leading to a decrease in TR-FRET signal. The libraries were screened at two doses (57microM and 11microM), followed by a confirmation of the hits at 7-point serial dilution in the range of final concentrations [57microM - 78nM]. Data were normalized to the controls for basal activity (buffer only) and 100% activity (5 nM porcine relaxin). The EC50 values were determined from concentration-response data modeled with the standard Hill equation. NCGC Assay Protocol Summary: HiHEK (Hawaiian HEK293 LGR7 stably transfected with human RXFP1) were grown in the following media: DMEM+10%FBS+Pen/Strep + Geneticin (1mg/ml). For the assay, the cells were seeded in DMEM+Pen/Strep (with no serum & selective antibiotics) at 2,100 cells/ 3microl/well with MultiDrop Combi dispenser (Thermo Scientific, Logan, UT) onto white tissue culture treated solid bottom1536-well plates (Greiner #789173-F) and allowed to attach/recover overnight at 37 degrees C, 5% CO2. Next, 23nl/well of compound solutions in DMSO were transferred into wells with a pintool (Kalypsis, San Diego, CA). […] EC80 (relaxin at 50pM final concentration) was dispensed to the rest of the plate except columns 1&2 which were used as a negative control (EC0, buffer only), 1microl/well also. The cells were stimulated by relaxin in the presence of compounds for 30 minutes at 37 degrees C, 5% CO2. The detection reagents were prepared individually by dilution in Lysis buffer (supplied with the assay kit) just prior to dispensing. 1microl/well of cAMP-d2 and 1microl/well anti-cAMP-Eu3+-Cryptate antibodies were added simultaneously with BioRAPTR FRDtrade mark Workstation (Beckman Coulter). The plates were incubated at ambient temperature for 30 minutes and, then, FRET signal was read on Envision plate reader (PerkinElmer, Waltham, MA), at wavelengths 340nm (excitation), 615nm & 665nm (emission of donor and acceptor channels respectively).
On the % scale 0 is the no-effect control and ±100 the full control effect.

Relaxin receptor 1 (Homo sapiens), sequence (Q9HBX9 whole entry, looked up): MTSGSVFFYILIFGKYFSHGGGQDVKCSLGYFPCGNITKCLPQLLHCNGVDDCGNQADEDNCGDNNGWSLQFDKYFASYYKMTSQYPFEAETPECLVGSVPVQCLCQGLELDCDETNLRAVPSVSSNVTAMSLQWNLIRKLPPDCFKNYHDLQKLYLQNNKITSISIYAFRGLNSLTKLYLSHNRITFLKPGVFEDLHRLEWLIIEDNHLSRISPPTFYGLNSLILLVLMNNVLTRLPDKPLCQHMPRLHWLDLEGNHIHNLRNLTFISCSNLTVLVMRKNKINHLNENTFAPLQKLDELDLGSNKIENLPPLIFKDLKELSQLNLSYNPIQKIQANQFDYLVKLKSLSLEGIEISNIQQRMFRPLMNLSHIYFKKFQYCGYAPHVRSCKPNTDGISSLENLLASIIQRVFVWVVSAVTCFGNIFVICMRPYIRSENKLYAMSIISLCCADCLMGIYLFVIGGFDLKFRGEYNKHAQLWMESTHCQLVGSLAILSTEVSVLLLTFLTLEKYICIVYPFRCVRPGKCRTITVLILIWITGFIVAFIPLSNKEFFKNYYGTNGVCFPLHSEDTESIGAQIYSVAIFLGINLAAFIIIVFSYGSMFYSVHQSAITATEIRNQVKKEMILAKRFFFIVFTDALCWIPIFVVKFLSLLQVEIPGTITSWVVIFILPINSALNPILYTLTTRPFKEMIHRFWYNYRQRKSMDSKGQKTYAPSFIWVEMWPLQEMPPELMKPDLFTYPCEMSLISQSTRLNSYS

Activity change, negative = inhibition, inactive:
Cc1ccc(-n2ncc3c2CCCC3NC(=O)c2cnccn2)cc1C (centres undefined) -3.03%
O=C(NNC(=O)c1ccco1)Nc1ccccc1 -5.56%
CCN(CC)c1ccc(NS(=O)(=O)c2cc(-c3cc(C)no3)ccc2C)c(C)c1 -32.3%
C#CCOc1ccc(/C=C2/C(=O)ON=C2C)cc1OCC -2.39%
CCN(C(=O)CN1C(=O)/C(=C/c2ccc(F)cc2)SC1=S)C1CCS(=O)(=O)C1 (centres undefined) 5.31%
Cn1c(C(=O)N2CCC(C(=O)N3CCN(c4ccccc4)CC3)CC2)cc2sccc21 -7.62%
CC(C)(CCl)C(=O)Nc1ccc(Sc2ccc(F)cc2)cc1 -28.2%
COc1cc(/C=C2/C(=O)NN(c3ccc(F)cc3)C2=O)cc([N+](=O)[O-])c1O -12.2%
O=C(N/N=C\C1CC=CCC1)c1ccc(Br)o1 (centres undefined) 0.253%
O=C(CSc1nc2c(c(=O)[nH]1)CN(Cc1ccc(F)cc1)CC2)Nc1ccccc1Cl -5.69%
CCCCNC(=O)c1cc(-c2ccc(Cl)c(Cl)c2)on1 -6.36%
Cc1ccc(-c2cnc(NCc3ccc(C(C)C)cc3)n2C)cc1 -10.2%
Cc1cc(C)c2oc(C(=O)Nc3ccc(S(=O)(=O)N4CCCCCC4)cc3)cc(=O)c2c1 -1.32%
CCN(CC)c1cc(NC2CCCCC2)c2c3c(onc13)-c1ccccc1C2=O -18.9%
CCn1c(CSc2nc(C)cc(C)n2)nnc1SCC(N)=O 13.9%
O=C(OCC(O)CO)c1ccccc1Nc1ccnc2c(C(F)(F)F)cccc12 (centres undefined) -23.3%
Cc1cc(NC(=O)CSCC(=O)NC(C)c2ccccc2)no1 (centres undefined) 3.67%
Cc1ccc(O)c(NC(=O)c2cc(-c3ccc(F)cc3)no2)c1 -3.02%
COCCCNC(=O)c1c(NC(=O)c2cc(=O)c3cc(C)c(C)cc3o2)sc2c1CCCC2 -4.73%
CCOc1ccc(-c2cc(C)n3nc(C(=O)Nc4ccc(C)c(C)c4)cc3n2)cc1 -24%
CC(=O)N/N=C(\C)c1ccc(Br)cc1Br 3.93%
Cc1ccc(C)c(N2CCN(C(=O)Cn3nc(C)c4sc5ccccc5c4c3=O)CC2)c1 -3.69%
Cc1ccc(Nc2c(-c3ccc(N(C)C)cc3)nc3nc[nH]n23)cc1 -4.77%
Cc1cccc(Nc2cc(C)nc(-n3nc(C)cc3C)n2)c1 -6.69%
Cc1cccc(NC(c2cccc(F)c2)c2ccc3ccc(C)nc3c2O)n1 (centres undefined) -1.75%
COC(=O)c1c(NC(=O)c2cc(=O)c3c(C)cc(C)cc3o2)sc2c1CCCC2 3.21%
CCCc1cc(=O)n2[nH]c(NCc3ccc(CC)cc3)nc2n1 -11.6%
CN(C)C(=O)COC(=O)c1cccc(S(=O)(=O)N2CC3(C)CC2CC(C)(C)C3)c1 (centres undefined) 8.67%
CCOc1ccc(CNC(=O)C2CCCN(S(=O)(=O)N(CC)c3ccc(OCC)cc3)C2)cc1 (centres undefined) -7.3%
CCN1CCN(c2ncnc3c2cnn3-c2ccc(C)c(C)c2)CC1 -9.99%
Cc1cccc(N2CCN(c3c(CN4CCCC4)c(=O)oc4ccccc34)CC2)c1C -2.93%
Cc1ccc(C2c3[nH]c4ccccc4c3CCN2C(=O)c2cccc(C)c2)cc1 (centres undefined) -10.4%
C[C@@H]1CCC[C@H](C)N1CCCC(O)(c1ccccc1)c1ccccn1 (some centres undefined) 5.21%
O=C(NCCCN1CCN(c2cccc(Cl)c2)CC1)c1nnc(Cc2ccc(F)cc2Cl)o1 -19.5%

Activity change, negative = inhibition, active:
O=C(Nc1ccccc1)c1nnsc1S(=O)(=O)c1ccc(Cl)cc1 -68.7%
C=CS(=O)c1sc(Cl)c(N2CCOCC2)c1[N+](=O)[O-] (centres undefined) -60.3%
CC(NCc1ccccc1OC1CCCC1)c1ccccc1 (centres undefined) -60.9%
COc1cccc2sc(N(CCCN(C)C)C(=O)C(c3ccccc3)c3ccccc3)nc12 -77.3%
Cc1nn(C)cc1/C=N/NC(=O)c1sc2ccccc2c1Cl -67.1%
OCc1ccc(-c2ccccc2)c(-c2ccccc2)c1 -64.5%
O=C(CCl)Nc1ccc(Sc2ccc(NC(=O)CCl)cc2)cc1 -96.8%
CC(C)OC(=O)c1ccc(NCc2cc(O)ccc2O)cc1Cl -85.7%
O=C(COC(=O)c1ccc(Oc2ccccc2)cc1)Nc1nnc(-c2ccccc2)o1 -76.2%
CC(=O)Nc1cccc(-c2csc(Nc3cccc(C)n3)n2)c1 -62.8%
